# Active and inactive are the calls of the source.
# How the values were obtained:
# Albumin (Bos taurus) = Albumin (Bos taurus) (UniProt P02769); experiment: compounds binding labelled BSA control protein – biochemical, small-molecule microarray, Alexa647 label, 635/667 nm fluorescence, artefact control for SMM control protein annotation, profiling panel (AID 1118); conditions: BSA-A647 binding, fluorescence 635 nm, higher = more signal;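 note: score merges 667 nm emission intensity and signal-to-noise per printed compound spot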
# [1] = probe aXIP binding to arrayed compounds – biochemical, NeuroSMM set, 635/667 nm fluorescence, primary screen (AID 1119); conditions: small-molecule microarray, higher = more signal, called active from +8 up or from −8 down;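 note: probe is the protein aXip251-270 applied at 1 µg/mL to compound-printed slides; binding of probe to printed compounds measured as 667 nm fluorescence plus signal to noise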
# [2] = probe aNOTCH3 binding on compound microarray – biochemical, small-molecule microarray, 635/667 nm fluorescence, primary screen (AID 1120); conditions: higher = more signal;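 note: probe is a biotin-tagged antibody raised against NOTCH3 rather than NOTCH3 protein; score merges spot fluorescence near 667 nm with spot signal to noise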
# [3] = probe aNOTCH2 binding on compound microarray – biochemical, small-molecule microarray, 635/667 nm fluorescence, primary screen (AID 1121); conditions: higher = more signal;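 note: score merges feature fluorescence read at 667 nm with its signal to noise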
# [4] = target: Carbonic anhydrase 2 (Homo sapiens) (UniProt P00918); experiment: compounds binding carbonic anhydrase 2 – biochemical, small-molecule microarray, Alexa647-labelled CAII, profiling panel (AID 1122); conditions: CAII-A647 binding fluorescence, higher = more signal
# [5] = COS7 lysate on small-molecule microarray, probe aHis, 635 nm (AID 1123); conditions: COS7 cell lysate, fluorescence, higher = more signal;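 note: z-score combines 667nm fluorescence intensity with signal-to-noise per printed compound spot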
# [6] = probe aLAP1 signal on lysate-treated microarray – cell lysate, small-molecule microarray, COS7 lysate, primary screen (AID 1124); conditions: probe aLAP1, fluorescence, higher = more signal;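 note: lysate comes from COS7 cells expressing LAP1 and is applied at 0.3 µg/mL; score merges spot fluorescence near 667 nm with signal-to-noise over triplicate slides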
# Sam68 (KHDRBS1) = experiment: compounds binding KHDRBS1 protein – biochemical, small-molecule microarray, 635 nm fluorescence, primary screen (AID 1125); conditions: higher = more signal;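 note: score merges 667 nm channel intensity with signal to noise over triplicate slides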
# [7] = test system: Chordin-like protein 2 (CHRDL2); experiment: compounds binding chordin-like 2 – biochemical, small-molecule microarray, 635 nm fluorescence, primary screen (AID 1126); conditions: fluorescence 635 nm, higher = more signal;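 note: printed compound slides probed with Chrdl2 protein at 4 µg/mL for 1 h at 4 C; score merges 667 nm emission intensity with signal to noise over three replicate slides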
# [8] = target: Concanavalin-A (Canavalia ensiformis) (UniProt P02866); experiment: compounds binding concanavalin A lectin – biochemical, small-molecule microarray, Alexa647 label, 635 nm, artefact control for SMM control protein annotation, primary screen (AID 1127); conditions: ConA-A647 binding fluorescence, higher = more signal;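 note: z combines 667 nm emission intensity with signal-to-noise across three replicate slides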
# Chain of Concanavalin-A (Canavalia ensiformis) (P02866 whole entry, looked up): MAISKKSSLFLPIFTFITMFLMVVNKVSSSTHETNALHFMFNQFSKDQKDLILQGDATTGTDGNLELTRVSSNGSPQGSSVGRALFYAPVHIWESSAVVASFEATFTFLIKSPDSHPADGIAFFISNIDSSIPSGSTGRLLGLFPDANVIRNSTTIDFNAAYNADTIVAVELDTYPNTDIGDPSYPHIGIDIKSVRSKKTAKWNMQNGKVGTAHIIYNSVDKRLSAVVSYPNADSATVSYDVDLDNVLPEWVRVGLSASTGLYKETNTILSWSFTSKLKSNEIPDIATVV
# Chain of Albumin (Bos taurus) (P02769 whole entry, looked up): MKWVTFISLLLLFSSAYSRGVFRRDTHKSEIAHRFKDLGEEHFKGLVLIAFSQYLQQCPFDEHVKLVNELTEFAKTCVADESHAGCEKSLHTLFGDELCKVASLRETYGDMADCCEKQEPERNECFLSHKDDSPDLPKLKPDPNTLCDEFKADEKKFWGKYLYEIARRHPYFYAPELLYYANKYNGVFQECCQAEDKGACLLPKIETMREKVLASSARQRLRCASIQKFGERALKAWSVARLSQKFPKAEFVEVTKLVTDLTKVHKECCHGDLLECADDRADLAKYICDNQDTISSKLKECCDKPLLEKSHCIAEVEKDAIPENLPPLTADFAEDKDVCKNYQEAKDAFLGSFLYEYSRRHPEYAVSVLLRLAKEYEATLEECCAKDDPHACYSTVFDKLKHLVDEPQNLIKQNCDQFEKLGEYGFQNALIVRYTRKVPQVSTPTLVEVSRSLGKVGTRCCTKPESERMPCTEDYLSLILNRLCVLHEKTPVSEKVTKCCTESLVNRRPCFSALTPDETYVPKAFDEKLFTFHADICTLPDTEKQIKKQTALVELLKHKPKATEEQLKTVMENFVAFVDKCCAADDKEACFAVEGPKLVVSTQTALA
SMILES,composite z-score (Albumin (Bos taurus)),composite Z-score [1],composite z-score [2],composite z-score [3],composite z-score [4],composite z-score [5],composite z-score [6],composite z-score (Sam68 (KHDRBS1)),composite z-score [7],composite z-score [8]
C=CCNC(=O)[C@@H]1[C@H]2C(=O)O[C@H](c3ccccc3)[C@H](c3ccccc3)N2[C@H](c2ccc(O)cc2)[C@@]12C(=O)N(C(=O)OCCOC)c1ccc(C#CCCO)cc12,-0.906,0.232 (inactive),0.364,-0.0191,0.561,1.88,0.459,1.29,0.467,1.17
CC(C)=CCCC(C)=CC(O)C1C=CC2C(=O)N(c3ccccc3)C(=O)C2N1Nc1ccccc1F (stereo not given),0.846,0.0502 (inactive),0.0258,-0.186,0.662,1.3,0.561,1.13,-0.308,1.14
COCC(=C=CC[C@H](O)c1cccc(OCCO)c1)C[C@H](O)COCc1ccccc1,0.484,-0.141 (inactive),0.187,0.104,0.742,2.13,0.66,0.938,-0.227,-0.564
COc1cc(NN2C(C(O)c3ccc(I)cc3)C=CC3C(=O)N(c4ccccc4)C(=O)C32)cc(OC)c1OC (stereo not given),0.499,1.59 (inactive),0.185,-0.0501,0.758,3.02,0.0865,1.32,-0.357,1.01
CCOC(=O)C=Cc1ccccc1O,0.725,-0.116 (inactive),0.186,0.0295,0.188,0.466,0.163,1.01,0.0871,0.591
C=C(CCCC)/C(=C/C[C@H](OC(C)=O)c1ccc(OCCO)cc1)c1cc(C(=O)OC)ccc1OC,0.891,0.414 (inactive),0.0297,-0.0743,0.663,1.49,0.561,1.17,-0.15,0.366
NCCCCCNC(=O)[C@H]1C[C@H]2C(=O)N[C@@H](Cc3ccccc3)C(=O)N2[C@H]1c1ccc(O)cc1,0.819,0.491 (inactive),0.248,0.197,0.487,1.23,1.23,1.28,0.518,1.08
O=C1C[C@@](C(=O)NCc2ccccc2)(c2ccc([N+](=O)[O-])cc2)[C@@H](c2ccc(CO)cc2I)N1CC12CC3CC(CC(C3)C1)C2,0.59,-0.0102 (inactive),-0.223,-0.14,0.721,2.25,0.0884,1.21,0.542,0.999
C=C[C@@H](C)[C@H](O)c1ccc(OCCO)cc1,0.189,0.0275 (inactive),-0.529,-0.206,0.799,0.28,-0.343,-0.885,-0.49,-1.01
O=C1OCCC=C[C@H]2OC34C=CCN(c5ccc(Cl)cc5)C(=O)[C@H]3N(CCCCCCO)C(=O)[C@@H]4C12 (stereo not given in full),-0.418,0.318 (inactive),-0.122,-0.218,0.802,-0.328,-0.256,-0.156,-1.16,-0.941
O=C1C2C=CC(C(O)c3cccc(O)c3)N(Nc3ccccc3)C2C(=O)N1c1ccccc1 (stereo not given),0.818,0.365 (inactive),0.185,-0.155,0.792,0.653,0.069,0.16,-0.201,0.338
C=CCC(OC(C)=O)[C@@H]1[C@@H](N(Cc2cc3ccccc3o2)C(=O)c2ccc(-c3ccccc3)cc2)c2cc(OCCCO)ccc2N1C(=O)Cc1ccc(OC)cc1 (stereo not given in full),0.0787,0.443 (inactive),-0.0189,-0.14,-0.284,0.401,-0.237,0.0416,0.186,0.444
Cc1ccc(C(C)CC(O)C2C=CC3C(=O)N(c4ccccc4)C(=O)C3N2Nc2ccc(C#N)cc2)o1 (stereo not given),1,-0.102 (inactive),0.0744,0.115,0.707,3.21,0.825,1.29,-0.387,1.16
COCCOC(=O)N1C(=O)[C@@]2(c3cc(C#CCNC(N)=O)ccc31)[C@H](c1ccc(OCCO)cc1)N1[C@H](c3ccccc3)[C@H](c3ccccc3)OC(=O)[C@H]1[C@@H]2C(=O)NC[C@H](O)c1ccccc1,0.633,-0.524 (inactive),0.206,-0.013,0.225,0.0755,0.442,1.29,0.84,1.14
O=C1O[C@H](c2ccccc2)[C@H](c2ccccc2)N2[C@H]1[C@@H](C(=O)Nc1nc3ccccc3s1)[C@]1(C(=O)Nc3ccc(C#CC4=CCCCC4)cc31)[C@H]2c1ccc(O)cc1,0.658,0.156 (inactive),0.278,-0.117,0.185,2.16,-0.0648,1.3,-0.12,0.973
Cc1ccc(S[C@]2(C(=O)NCC(C)C)CC(=O)N(C3Cc4ccccc4C3)[C@@H]2c2ccc(CO)cc2I)cc1,-0.615,-0.211 (inactive),-0.323,-0.188,0.398,0.554,-0.221,-0.383,-1.65,-0.762
[N-]=[N+]=NCc1ccccc1[C@@H]1OC(c2ccc(OCCCO)cc2)=N[C@]1(Cc1ccccc1N=[N+]=[N-])C(=O)N1CCCCC1,0.354,0.038 (inactive),-0.137,-0.116,0.56,2.57,0.0904,1.22,-0.39,1.14
C=CCC(OC(C)=O)[C@@H]1[C@@H](N(Cc2cccc3ccccc23)C(=O)c2ccc(-c3ccccc3)cc2)c2cc(OCCCO)ccc2N1C(=O)c1ccc(-c2ccccc2)cc1 (stereo not given in full),-0.0811,-0.646 (inactive),-0.0647,-0.0294,0.255,0.384,0.205,-0.225,-0.046,-0.441
O=C1C2C=CC(C(O)c3ccc4c(c3)OCO4)N(Nc3ccccc3)C2C(=O)N1c1ccccc1 (stereo not given),1.01,0.348 (inactive),0.345,0.0247,0.468,2.43,0.247,1.29,-0.0766,1.13
CCOC(=O)C[C@H]1[C@H](OC(=O)c2ccc(C(=O)c3ccccc3)cc2)[C@@H](NC(=O)CC(C)C)c2cc(OCCCO)ccc2N1C(=O)Cc1ccc(OC)cc1,0.793,-0.0147 (inactive),-0.0377,0.075,0.139,1.26,0.563,0.698,-0.612,0.142
COC(=O)C1N=C(c2ccc(OCCCO)cc2)N(c2ccccc2)O1 (stereo not given),0.878,0.608 (inactive),0.187,-0.0073,0.403,1.1,0.382,1.14,0.236,1.11
COCCCNC(=O)[C@@]1(c2ccc([N+](=O)[O-])cc2)CC(=O)N(CC23CC4CC(CC(C4)C2)C3)[C@@H]1c1ccc(CO)cc1I,0.0824,0.197 (inactive),-0.0751,-0.0561,0.126,1.61,0.159,0.745,-0.348,0.905
CC(C)C[C@@H]1NC(=O)[C@@]23C(=O)N[C@@H](Cc4ccccc4)C2[C@H](C)[C@@]2(C)O[C@H]2C3/C=C/C/C=C\CNC(=O)[C@@H](C)NC1=O (stereo not given in full),0.663,-0.106 (inactive),-0.251,-0.196,0.449,-0.128,-0.217,-0.604,0.643,0.075
CN1C(=O)C2C=CC(C(O)c3cc(C(F)(F)F)cc(C(F)(F)F)c3)N(Nc3ccccc3)C2C1=O (stereo not given),0.969,0.309 (inactive),-0.149,-0.147,0.831,2.96,-0.23,0.891,-0.616,-0.0932
Cc1ccccc1C(O)C1C=CC2C(=O)N(c3ccccc3)C(=O)C2N1Nc1ccc([N+](=O)[O-])cc1 (stereo not given),0.84,1.19 (inactive),0.116,-0.0796,0.684,2.73,1.03,1.3,-0.051,1.14
CN1C(=O)C2C(C1=O)C1C=C(CCCO)C2C(c2cccs2)N1Cc1cc2c(cc1Br)OCO2 (stereo not given),1.01,1.13 (inactive),0.323,-0.144,0.805,2.24,1.09,1.3,0.171,1.18
[N-]=[N+]=NC[C@H](Cc1ccccc1)NC(=O)c1ccccc1,0.494,-0.0662 (inactive),0.056,-0.0783,0.294,0.12,-0.0013,-0.258,0.433,-0.855
